The text below walks through data of PubChem BioAssay (Tox21).

Values joined by “and” are separate entries in the source; they are usually repeats but may differ in a detail not shown here. Equal values may be shown once. Results filed as inconclusive are left out. The source holds several records for some structures; these can differ, active in one and inactive in another. Active and inactive are the calls of the source. Calls come from the whole dose curve; as a rule, active = well fitted cell-killing curve with a large enough effect in the repeat runs; inconclusive = weak or mixed curves, or effect the other way; inactive = no such curve, though single readings can be large or run the other way.
Potency is the fitted concentration of half-maximal effect.

This test in a line: qHTS assay for identifying genotoxic compounds that show differential cytotoxicity against isogenic chicken DT40 cell lines with known DNA damage response pathways - Rev3 mutant cell line (AID 743014). Note: nearly all actives have a fitted effect of over 55% in size. Particulars: chicken DT40 Rev3-/- viability, CellTiter-Glo, 40 h; series mostly up to 68.4 µM. An excerpt:
National Center for Advancing Translational Sciences [NCATS]
NIH Chemical Genomics Center [NCGC]
U.S. Environmental Protection Agency [EPA]
National Institutes of Environmental Health Sciences [NIEHS]
National Toxicology Program [NTP]
U.S. Food and Drug Administration [FDA]
DNA repair pathways play a critical role in cellular homeostasis by repairing DNA damage induced by endogenous processes and xenobiotics. Isogenic chicken DT40 cell lines deficient in different DNA repair pathways can be used to identify genotoxic compounds and aid in characterizing the nature of the DNA damage induced. Two DNA repair-deficient cell lines with disrupted genes, Rad54/Ku70 or Rev3, were used to screen the Tox21 10K compound library. Possible genotoxicity was based on the presence of a significant increase in cytotoxicity in one or more of the DNA repair-deficient cell lines compared to that observed in the parental DNA repair-proficient cell line. CellTiter Glo viability assay (Promega, Madison, WI) was used to measure cell viability in these cells after compound treatment. This assay includes the data from the Rev3 mutant cell line.
Tox21 Assay Protocol Summary:
300 DT40 mutant cells in 5 uL/well were dispensed into white, solid-bottom 1536-well plates using a Multidrop Combi (ThermoFisher Scientific, Waltham, MA) dispenser. After the assay plates were incubated at 37 C/5% CO2 for approximately 0.5 hour, 23 nL of compounds dissolved in DMSO, positive controls or DMSO only was transferred into the assay plate by a pintool work station (Kalypsys, San Diego, CA). The assay plates were incubated at 37 C/5% CO2 for 40 hours. After 5 uL per well of CellTiter-Glo reagent was added into each well of the assay plates, the plates were incubated for 30 min at room temperature and the luminescence intensity of the plates was measured using a ViewLux (PerkinElmer, Shelton, CT) plate reader.
In general terms: Quantitative high-throughput screening tests each substance at several concentrations.
Regarding `CCCCN(CCCC)C(=O)N(CCCC)CCCC`, the Potency result is “inactive”.

Consider `Cc1cc2c(cc1C(F)(F)F)N(C(=O)Nc1ccc(Oc3cccnc3C)nc1)CC2`, for which the Potency is 0.781 µM (active).

Consider `[Cl][Au]([Cl])[Cl]`, for which the Potency is 12.2 µM (active).

In the case of `CC(C)(C)c1ccc(C(=O)CCCN2CCC(OC(c3ccccc3)c3ccccc3)CC2)cc1`, the Potency is 5.31 µM (active).

For `NNc1nc(-c2ccc([N+](=O)[O-])cc2)cs1`, the Potency was 1.72 µM (active).

As to `CCCCCCCCCCCCCC[P+](CCCC)(CCCC)CCCC` (tested in a mixture with another compound), the Potency is 0.218 µM (active).

As for `O=C(Oc1cccc2cccnc12)c1ccccc1`, the Potency is 2.98 µM (active).

For `O=C1Cc2cc(CCN3CCN(c4nsc5ccccc45)CC3)c(Cl)cc2N1`, the Potency was 33.5 µM (active) and 26.6 µM (active).

For the molecule `CC(C)(C)NC(=O)[C@@H]1C[C@@H]2CCCC[C@@H]2CN1C[C@@H](O)[C@H](Cc1ccccc1)NC(=O)[C@H](CC(N)=O)NC(=O)c1ccc2ccccc2n1`, the Potency is 13.3 µM (active).

Turning to `CCc1cc(SCc2sc(-c3ccc(C(F)(F)F)cc3)nc2CN2CCN(c3ccc(OC)cc3)CC2)ccc1OCC(=O)O`, the Potency was 61.1 µM (active).

On to `Cc1ccc2oc(CN(Cc3ccccc3)C(=O)Nc3c(F)cc(F)cc3F)c(-c3ccc(Cl)cc3)c2c1`, for which the Potency is 13.3 µM (active).

`Cc1onc(-c2ccccc2Cl)c1C(=O)N[C@@H]1C(=O)N2[C@@H]1SC(C)(C)[C@@H]2C(=O)O`: the Potency entry is “inactive”.

Consider `CCOC(=O)c1nc(C(Cl)(Cl)Cl)n(-c2ccc(Cl)cc2Cl)n1`, for which the Potency was 34.4 µM (active).

Take `CCCCCCCCCCCC(=O)NCCCN(C)C`: the Potency was 10.9 µM (active).

With `Fc1ccc(C(c2ccc(F)cc2)N2CCN(C/C=C/c3ccccc3)CC2)cc1`, the Potency is 13.3 µM (active).

With `CC(C)CCCCCCCCCCCCCCC(=O)O`, the Potency entry is “inactive”.

Regarding `COc1ccc(C(=O)/C(Br)=C\C(=O)O)cc1`, the Potency entry is “inactive and 6.11 µM (active)”.

Consider `CCCCCCCCCCCCCCCC(=O)OC[C@H](O)[C@H]1OC(=O)C(O)=C1O`, for which the Potency result is “inactive”.

Regarding `CNC(=O)c1ccccc1`, the Potency result was “inactive”.

Turning to `CN(C/C=C/C#CC(C)(C)C)Cc1cccc2ccccc12`, the Potency entry was “inactive”.

On to `Cc1onc(-c2c(Cl)cccc2Cl)c1C(=O)N[C@@H]1C(=O)N2[C@@H]1SC(C)(C)[C@@H]2C(=O)O`, for which the Potency result is “inactive”.

For the molecule `C1CCCC1`, the Potency result was “inactive”.

`O=[N+]([O-])c1cc(Cl)c(Cl)c(Cl)c1Cl`: the Potency entry is “inactive”.

Turning to `O=C(c1ccc(F)cc1)C1CCN(CCn2c(=O)[nH]c3ccccc3c2=O)CC1`, the Potency entry is “inactive”.

Regarding `Cc1cccc(S(=O)(=O)O)c1C`, the Potency entry is “inactive”.

Turning to `CCCCCCCCCCCCc1ccc(O)cc1`, the Potency is 7.7 µM (active).

Turning to `Clc1ccc2cc3ccccc3cc2c1`, the Potency result was “inactive”.

Consider `N#CSc1ccc(N)c([N+](=O)[O-])c1`, for which the Potency was 6.9 µM (active).

Regarding `CC(C)(C)CC(C)(C)c1ccc(OCCOCC[N+](C)(C)Cc2ccccc2)cc1`, the Potency is 841 nM (active) and 968 nM (active).

With `CCC1OCC(COc2ccc(Oc3ccccc3)cc2)O1` (stereo not given), the Potency entry is “inactive”.

In the case of `Nc1ccc(N)c2ccccc12`, the Potency is 5.44 µM (active).

For the molecule `CC1(C)CCC(C)(C)c2cc(C(=O)Nc3ccc(C(=O)O)cc3)ccc21`, the Potency was 19.3 µM (active).

As to `CCN(C(=O)N(CC)c1ccccc1)c1ccccc1`, the Potency was 7.7 µM (active).

Turning to `C=CC(=O)OCCn1c(=O)n(CCOC(=O)C=C)c(=O)n(CCOC(=O)C=C)c1=O`, the Potency is 2.43 µM (active).

As to `O=C1c2ccccc2Cc2ccccc21`, the Potency result is “inactive”.

On to `Nc1ccccc1O`, for which the Potency is 6.77 µM (active).

As to `COc1cccc2c1C(=O)c1c(O)c3c(c(O)c1C2=O)C[C@@](O)(C(=O)CO)C[C@@H]3O[C@H]1C[C@H](N)[C@H](O[C@@H]2CCCCO2)[C@H](C)O1`, the Potency was 0.237 µM (active).

Take `NNc1nc(-c2ccc(N)cc2)cs1`: the Potency was 21.7 µM (active).

Turning to `c1ccc(CSCc2ccccc2)cc1`, the Potency result was “inactive”.

Turning to `Cc1cc(CCN2CCN(c3nsc4ccccc34)CC2)cc2c1NC(=O)CC2(C)C`, the Potency was 5.45 µM (active).
